Screening data from PubChem BioAssay.
Sampled rows, rich in hits. Any-hit rate of the full collection: about 4.7%.
ADAM17 inh = ADAM17 inhibition, QFRET primary screen; P78536; recombinant ADAM17, EDANS/DABCYL FRET peptide cleavage; inhibition, % at 6.95 µM; 0.83% of 370,000 active;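 active = inhibition above the mean of compounds lying between control limits plus 3 SD, set per campaign, cut at about 8.5% in these data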;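 also: 0% = DMSO-only wells as the low control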
Pemphigus Ab inh = blocks pemphigus antibody binding to human desmoglein-3. P32926. 0.48% of 310,000 active. DSG3-coupled beads, scFv-anti-DSG3-GFP binding, flow cytometry; hits give low values. binding (percent of control), % at 10 µM;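 active = binding more than 3 SD below its plate's average and above zero; inconclusive = below that plate limit but binding exactly zero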;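 also: hits lower antibody fragment binding to DSG3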
rCAG binder = r(CAG) repeat RNA binding; TO-PRO-1 dye displacement fluorescence; inhibition, % at 3 µM; 1.3% of 370,000 active;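 active = inhibition above the plate cutoff, the mean of all test compounds on that plate plus 3 SD, cut at about 35% in these data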;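 also: 0% = DMSO alone and 100% = 100 µM mitoxantrone as full dye displacement; higher means more dye released from RNA so lower well fluorescence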
proKLK7 act = proKLK7 (human) activation, primary screen | purified proKLK7, EDANS-DABCYL substrate fluorescence; 100% is mature enzyme control, 0% vehicle | AID 652039 | activation, % at 7 µM | 0.9% of 370,000 active | P49862;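 active = activation above the mean of all tested compounds plus 3 SD, computed per campaign excluding outliers beyond control limits, cut at about 13% in these data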
ADAM10 inh = inhibits human ADAM10; O14672; recombinant ADAM10, EDANS/DABCYL FRET peptide cleavage, 3 h; inhibition, % at 7 µM; 0.62% of 370,000 active; AID 720582;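 active = inhibition above a per-campaign cutoff equal to the mean of compounds falling between control-based bounds plus 3 SD, cut at about 20% in these data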;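 also: 0% = DMSO wells while the 100% control is not disclosed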
Target sequence (O14672 214-748 limits assumed): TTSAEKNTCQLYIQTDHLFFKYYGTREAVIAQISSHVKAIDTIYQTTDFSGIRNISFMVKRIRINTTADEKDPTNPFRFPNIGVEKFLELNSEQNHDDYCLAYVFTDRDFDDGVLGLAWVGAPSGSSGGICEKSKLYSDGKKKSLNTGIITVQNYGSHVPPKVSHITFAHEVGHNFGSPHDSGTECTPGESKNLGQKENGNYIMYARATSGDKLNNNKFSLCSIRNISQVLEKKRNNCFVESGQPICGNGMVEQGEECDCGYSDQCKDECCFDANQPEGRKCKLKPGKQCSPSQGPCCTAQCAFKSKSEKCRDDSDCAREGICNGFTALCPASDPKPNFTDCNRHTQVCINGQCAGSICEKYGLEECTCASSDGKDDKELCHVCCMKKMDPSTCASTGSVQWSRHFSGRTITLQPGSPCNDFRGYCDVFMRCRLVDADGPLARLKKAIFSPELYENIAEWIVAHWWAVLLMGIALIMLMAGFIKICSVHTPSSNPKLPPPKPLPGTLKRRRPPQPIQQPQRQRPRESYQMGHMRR
MPTP inh = inhibitors of mitochondrial permeability transition pore; isolated mouse mitochondria, Ca2+ swelling absorbance, 30 min; inhibition, % at 10 µM; 1.4% of 360,000 active; AID 602449;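 active = inhibition of 50% or more, scaled per plate between neutral and stimulator controls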;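 also: 0% = DMSO wells given calcium and 100% = 1 mM EGTA wells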
ADAM10 confirm = confirmation of inhibitors of human ADAM10. 1% of 2,100 active. ADAM10 QFRET peptide cleavage, EDANS fluorescence. inhibition, % at 6.95 µM. AID 743208. shares compounds with ADAM10 inh;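 active = inhibition above about 20% chosen separately for each screening run, limit read from the data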;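 also: 0% = DMSO wells and 100% = marimastat wells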
ADAM17 ctr = ADAM17 inhibition, counter-screen for ADAM10 exosite hits; 0.5% of 2,100 active; shares compounds with ADAM10 inh; AID 743214; inhibition, % at 6.95 µM; ADAM17 QFRET peptide cleavage, EDANS fluorescence;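 active = mean triplicate inhibition above the solvent-only control wells' mean plus 3 SD, cut at about 12% in these data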;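 also: 0% = DMSO wells and 100% = marimastat wells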
ADAM10 ctr = ADAM10 inhibition, counter-screen for ADAM17 exosite hits. recombinant ADAM10, EDANS/DABCYL FRET peptide cleavage, 3 h. inhibition, % at 6.95 µM. 47% of 2,900 active. shares compounds with ADAM17 inh;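 active = mean inhibition over the triplicate runs exceeds the activity threshold set in the earlier primary screen, cut at about 20% in these data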;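 also: 0% = DMSO wells and 100% = marimastat wells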
ADAM17 confirm = confirmation of inhibitors of human ADAM17. inhibition, % at 6.95 µM. recombinant ADAM17, EDANS/DABCYL QFRET peptide cleavage. 65% of 2,900 active. shares compounds with ADAM17 inh;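 active = mean inhibition across replicates above the hit cutoff set in the primary screen, cut at about 8.5% in these data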;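 also: 0% = DMSO wells and 100% = marimastat wells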
The depositor's hits bear a star; ? = inconclusive; . = not tested or not shown.

SMILES	ADAM17 inh	Pemphigus Ab inh	rCAG binder	proKLK7 act	ADAM10 inh	MPTP inh	ADAM10 confirm	ADAM17 ctr	ADAM10 ctr	ADAM17 confirm
C[C@@H]1CN([C@H](C)CO)C(=O)c2cc(NC(=O)Nc3ccc(F)cc3)ccc2O[C@@H](C)CCCCO[C@H]1CN(C)S(=O)(=O)c1cccs1	8.9*	.	13.3	-0.1	30.1*	-0.2	4.9	1.5	41.6*	21.4*
Cc1ccccc1-c1cc(-c2ccccc2O)n[nH]1	10.6*	97.8	5.3	-0.1	24.2*	-0.2	2.6	1.4	13.7	10.0*
CN1CCCCC(NC(=O)c2cccs2)C1=O (stereo not given)	-1.5	.	2.3	-0.3	-6.5	.	.	.	.	.
N/C(=N\OC(=O)COc1ccc2ccccc2c1)c1ccncc1	.	106.4	.	.	.	-1.2	.	.	.	.
COc1ccc(CN(Cc2ccc(C(=O)O)cc2)C(=S)Nc2ccccc2Cl)cc1OC	-1.8	103.6	15.4	-0.4	-3.1	-2.1	.	.	.	.
COc1ccccc1N(C)S(=O)(=O)c1ccc(C(=O)NNC(=O)c2ccccc2O)cc1	9.0*	102.6	20.6	0.3	22.3*	4.5	5.7	3.1	19.1	12.4*
O=C1/C(=C/c2ccc(Br)cc2)Oc2cc(O)ccc21	-14.3	94.4	9.8	-4.5	-23.1	32.1	.	.	.	.
CCO[C@H]1OC(C(=O)Nc2ccccc2)=C[C@@H](c2ccc(C(F)(F)F)cc2)[C@@H]1CCCO	15.3*	102.3	0.7	-0.2	26.5*	0.4	4.1	1.0	30.0*	18.1*
Cc1ccc(-c2cc(-c3ccccc3Cl)[nH]n2)c(O)c1	9.5*	120.7	13.6	0.2	24.2*	17.6	6.2	2.4	15.1	9.1*
Cc1ccccc1CNC(=O)C1CCC(CNS(=O)(=O)c2cccc3cccnc23)CC1 (stereo not given)	1.2	.	2.3	-0.5	-0.2	.	.	.	.	.
CC1CCN(c2ccc(C(=O)NCc3ccco3)cc2[N+](=O)[O-])CC1	9.0*	108.7	9.2	0.7	22.8*	1.9	1.4	0.6	7.9	7.4
COc1cc(F)ccc1Oc1cccc2c1S(=O)(=O)N(C1CC1)C[C@@H](COCc1ccccc1)O2	10.6*	.	6.0	1.6	28.7*	.	3.8	1.1	27.1*	17.4*
CC(C)Oc1cccc(-c2n[nH]c(=S)n2N=Cc2ccc(O)cc2O)c1	-1.1	.	15.6	-0.3	-5.9	.	.	.	.	.
Nc1c(C=C2C=CC(=O)C=C2)c(=O)nc2sc(CC(=O)N3CCOCC3)nn12	-20.1	104.4	17.6	-1.7	-37.9	-0.5	.	.	.	.
Cc1[nH]c2ccccc2c1CC(=O)Nc1ccc(Nc2ccccc2)cc1	5.2	.	13.0	-0.4	6.4	.	.	.	.	.
CCOC(=O)c1c(CSc2ccc(C)cc2)oc2ccc(O)cc12	12.7*	102.2	4.3	-0.4	30.4*	26.5	12.4	4.3	46.0*	18.9*
COc1ccc(C(C)(C)C)cc1NC(=O)Nc1ccc2c(c1)OCO2	10.1*	.	5.7	-0.1	23.5*	19.9	5.0	1.5	41.3*	24.2*
Cc1ccc(S(=O)(=O)Nc2ccc(-c3nnc(SCc4ccccc4Cl)o3)cc2)cc1	9.6*	103.7	28.9	-0.5	23.3*	9.8	11.3	2.7	33.6*	17.1*
CNC(=S)N(CCc1c(C)[nH]c2ccc(C)cc12)Cc1cccs1	9.8*	96.1	4.3	0.4	21.8*	-0.4	1.8	2.0	16.3	10.0*
CCN(CC)S(=O)(=O)c1ccc(O)c(C(=O)OCC(=O)NC2CCCC2)c1	-9.5	106.9	4.5	-1.8	-23.6	-1.1	.	.	.	.
O=C1C=C(/C=C/C2C=CC=CC2)C[C@@H](c2ccc(Cl)cc2)C1 (stereo not given in full)	12.8*	104.5	2.1	0.2	26.6*	1.4	6.0	1.1	-3.3	5.6
N#Cc1nc(COc2ccc(-c3ccccc3)cc2)oc1NCCCN1CCOCC1	-2.0	97.9	-0.1	-0.1	-1.9	1.4	.	.	.	.
COc1cc(C(O)c2nc(/C=C/c3ccccc3)cs2)ccc1F (stereo not given)	16.7*	.	2.9	-0.3	41.6*	2.2	2.6	1.1	22.1*	10.5*
C=CCN(c1ccccc1OC)S(=O)(=O)c1cccc(C(=O)OCC(=O)c2c[nH]c3ccccc23)c1	8.8*	111.0	18.1	-0.5	22.6*	0.5	10.6	3.3	31.8*	19.2*
Cc1ccc(Sc2ccc(/C=N/O)cc2[N+](=O)[O-])cc1	9.7*	105.9	6.4	0.3	26.7*	5.9	6.2	2.9	27.2*	14.8*
SMILES	ADAM17 inh	Pemphigus Ab inh	rCAG binder	proKLK7 act	ADAM10 inh	MPTP inh	ADAM10 confirm	ADAM17 ctr	ADAM10 ctr	ADAM17 confirm
CCCCCNC(=O)C(c1cc2ccccc2o1)n1c(=O)c(-c2ccccc2)nc2ccccc21 (stereo not given)	-10.3	.	8.7	-0.8	-27.2	0.4	.	.	.	.
CO[C@H]1CN(C)C(=O)c2cc(NC(=O)c3ccccc3)ccc2OC[C@H](C)NC[C@@H]1C	2.8	.	-2.8	-0.4	6.6	-2.6	.	.	.	.
O=C(c1cccs1)N1N=C(c2ccccc2)CC1c1ccc(O)cc1 (stereo not given)	16.1*	105.0	9.1	-0.2	27.2*	1.3	14.0	4.2	29.9*	21.4*
C#CCSc1ncc(S(=O)(=O)c2ccccc2)c(=O)[nH]1	-2.1	99.8	2.3	0.1	4.1	1.2	.	.	.	.
CC(C)(C)CNC(=O)C1(C)CCN1C(=O)c1ccccc1CCc1ccccc1 (stereo not given)	2.4	.	-0.5	0.2	-6.0	0.2	.	.	.	.
O=C(O)c1ccccc1-c1nc(-c2ccccc2)c(-c2ccccc2)[nH]1	-1.5	95.7	1.9	0.4	-12.9	2.9	.	.	.	.
